# Source: PubChem (National Center for Advancing Translational Sciences (NCATS))
# Sampled rows, rich in hits. Any-hit rate of the full collection: about 12%.
# JMJD2A Tudor = qHTS Assay for Inhibitors of JMJD2A-Tudor Domain | Lysine-specific demethylase 4A (Homo sapiens), O75164 | AlphaScreen JMJD2A-Tudor / H3K4me3 peptide binding | Potency, µM (series often up to 114 µM), most hits filed as inhibitors | 390,000 compounds, 4.4% hits; note: nearly all actives have a fitted effect of over 50% in size
# BAZ2B inh = qHTS Assay for Inhibitors of BAZ2B; Bromodomain adjacent to zinc finger domain protein 2B (Homo sapiens), Q9UIF8; AlphaScreen BAZ2B-H3K14Ac peptide displacement; Potency, µM (doses to about 114 µM), most hits filed as inhibitors; 360,000 compounds, 4.4% hits; AID 504333, 2011; note: nearly all actives have a fitted effect of over 60% in size
#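 Protein-peptide AlphaScreen: BAZ2B 50 nM, b-H3K14Ac 50 nM, 1x PBS pH 7.4 + 0.01% Tween-20. Preincubation 30 min RT; cpd 30 min RT (top 110 uM); beads 20 min RT, light-protected.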
# Sfp PPTase inh = qHTS Assay for Inhibitors of Bacillus subtilis Sfp phosphopantetheinyl transferase (PPTase). 4'-phosphopantetheinyl transferase ffp (Bacillus subtilis), Q9F4F7. Biochemical Sfp PPTase activity, qHTS. Potency, µM, hits mostly inhibitors. AID 1490, 2009. 310,000 compounds, 3.5% hits;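 note: the enzyme is Sfp with the accession as filed and its product quenches rhodamine fluorescence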
#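 Reaction rates are the 30-min fluorescence difference (ex 525, em 598 nm) in wells containing 15 nM Sfp, 5 uM rhodamine-CoA and 12.5 uM BHQ-2-YbbR at pH 7.6 with 10 mM MgCl2.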
# TDP1 block = qHTS Assay for Inhibitors of Tyrosyl-DNA Phosphodiesterase (TDP1); Potency, µM (doses to about 130 µM), usual class: inhibitors; recombinant TDP1, AlphaScreen DNA substrate cleavage; 350,000 compounds, 0.28% hits; Tyrosyl-DNA phosphodiesterase 1 (Homo sapiens), Q9NUW8; note: nearly all actives have a fitted effect of over 40% in size
#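 Recombinant E. coli-expressed Tdp1 (1 nM) preincubated with compound 15 min at RT, then 5'-biotin/3'-phosphotyrosine-FITC DNA substrate (15 nM) added for 5 min. AlphaScreen beads (10 ug/ml) added, 10 min RT; tyrosine-FITC cleavage read as signal loss.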
# HP1b binding inh = HTS for Inhibitors of HP1-beta Chromodomain Interactions with Methylated Histone Tails | AlphaScreen HP1-beta / biotin-H3K9me3 peptide binding | Potency, µM (series often up to 114 µM), actives largely listed as inhibitors | 390,000 compounds, 0.56% hits; note: nearly all actives have a fitted effect of over 70% in size
# Target sequence (P83916 whole entry, looked up): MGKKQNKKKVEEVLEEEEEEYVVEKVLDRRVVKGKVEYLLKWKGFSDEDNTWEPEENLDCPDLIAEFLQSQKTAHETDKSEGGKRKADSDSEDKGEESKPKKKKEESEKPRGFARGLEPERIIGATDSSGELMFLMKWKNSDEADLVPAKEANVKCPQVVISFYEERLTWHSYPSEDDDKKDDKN
#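 Compound inhibition of the preformed complex between 50 nM HP1-beta and 50 nM biotinylated H3K9me3 peptide was read by AlphaScreen. Buffer was PBS pH 7.4 with 0.01% Tween-20. Incubations ran 30 min at room temperature, with 10 ug/mL donor/acceptor beads.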
# G9a block = qHTS Assay for Inhibitors of Histone Lysine Methyltransferase G9a; Histone-lysine N-methyltransferase EHMT2 (Homo sapiens), Q96KQ7; G9a H3K9 monomethylation, AlphaScreen, 2 h; Potency, µM (titrated, usually from 102 µM), usual class: inhibitors; 350,000 compounds, 8.8% hits; note: nearly all actives have a fitted effect of over 75% in size
# Target sequence (Q96KQ7 913-1193 limits assumed): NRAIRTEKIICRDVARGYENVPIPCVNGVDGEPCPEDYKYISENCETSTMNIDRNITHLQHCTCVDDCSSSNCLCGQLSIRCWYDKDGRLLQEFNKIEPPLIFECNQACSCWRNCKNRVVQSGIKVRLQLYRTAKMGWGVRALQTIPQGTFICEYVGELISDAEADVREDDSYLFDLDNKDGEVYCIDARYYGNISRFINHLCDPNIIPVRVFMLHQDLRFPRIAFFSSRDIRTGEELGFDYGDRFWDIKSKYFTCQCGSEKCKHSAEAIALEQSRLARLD
#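 Readings reflect AlphaScreen signal from monomethyl-H3K9 antibody detection. HMT at 20 nM; substrate b-H3K9 500 nM; cofactor SAM 20 uM; 2 h RT reaction; compounds tested as titrations in qHTS with 15 min preincubation.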
# Numbers stand for hits; i = inactive; ? = inconclusive; nt = no result given; [ ] = remark or other dose. Calls come from the whole dose curve; as a rule, active = well fitted curve in the direction sought with a large enough effect; inconclusive = small, poorly fitted or top-dose-only effect, or another doubt; inactive = no such curve, though single readings can be large; an effect the other way counts as inactive or inconclusive.
SMILES,JMJD2A Tudor,BAZ2B inh,Sfp PPTase inh,TDP1 block,HP1b binding inh,G9a block
CC(C)CC(=O)NC(=S)Nc1ccc(S(=O)(=O)NC(C)(C)C)cc1,i,i,i,i,i,i
CCOC(=O)c1[nH]c2ccc(OC)cc2c1NC(=O)CCN1CCC(C)CC1,i,i,i,i,i,4.47µM
CCOc1cc(-c2n[nH]c(=S)n2Cc2ccccc2)ccc1OC(F)F,i,i,nt,i,i,?
Fc1cccc(Nc2ncnc3sc4c(c23)CCC4)c1,i,i,?,i,i,20µM
CCc1ccc(-c2nc3cc(NC(=O)c4cc5ccccc5cc4OC)ccc3o2)cc1,i,i,nt,i[12.3 µM],i,i
CC1(C)CC(=O)c2sc(NC(=O)CN3CCCCC3)nc2C1,?,nt,i,i,i,14µM
CCOc1ccc(NC(=O)CN(C)C(=O)c2cc3c(s2)CCCCC3)cc1OCC,i,i,nt,i,i,i
Cc1ccc(C(O)C2=CCCC2=O)cc1 (stereo not given),nt,nt,i,i,nt,nt
Cc1c(C)c2cc3c(c(C)c2oc1=O)OCN(CCc1ccccc1)C3,i,i,nt,i,i,i
Clc1nc(Oc2ccccc2)nc(-c2cn(-c3ccccc3)c3ccccc23)n1,?,?,i,i,i,40µM
Cc1nc(C(F)(F)F)c(C(=O)N/N=C(\N)c2cccnc2)s1,28µM,79µM,?,i,i,i
CCn1ncc(CN2CCC(Oc3cc(C(=O)NC4CC4)ccc3OC)CC2)c1C,i,i,i,i,i,i
COc1cccc(C(NC(=O)c2ccccc2F)NC(=O)c2ccccc2F)c1,i,i,?,i,i,i
O=C(NCCC(=O)N1CCN(c2ccc(F)cc2)CC1)c1ccco1,i,i,nt,nt,i,50µM
CCN(CC)CCn1c(-c2ccccc2)nc2c(NCCO)nc(C)nc21,nt,nt,i,i,nt,nt
O=C(Cc1cccs1)N/N=C/C=C/c1ccco1,?,44.7µM,?,i,28.2µM,39.8µM
O=c1cc(Br)c(O)c(Br)cc1Br,22.4µM,nt,nt,nt,?,nt
CCCN1C(=O)c2[nH]nc(-c3ccc(F)cc3)c2C1c1ccc(O)c(OCC)c1 (stereo not given),i,i,nt,i,i,i
Cc1[nH]nc2c1C(c1ccsc1C)C(C#N)=C(N)O2 (stereo not given),i,i,i,i,i,79µM
O=C(C[C@H]1C/C=C\C[C@@H](Cc2ccc(F)cc2)C(=O)O[C@H](c2ccccc2)CNC1=O)NCCO,i,nt,nt,i,i,nt
CSCC[C@H](NC(=O)N1CCn2c1nc1ccccc12)C(=O)NCc1ccc(C)cc1,i,?,i,i,i,32µM
COc1ccc(OC)c(S(=O)(=O)Nc2ccc(O)c3ccccc23)c1,?,45µM,20µM,i,71µM,5.6µM
COc1cc(OC)c2c(-c3ccccc3)cc(=O)oc2c1C(CC(=O)N1CCOCC1)c1ccc2c(c1)OCO2 (stereo not given),?,i,i,i,i,i
CC(C)Cc1nnc(NS(=O)(=O)c2ccc([N+](=O)[O-])cc2)s1,i,?,?,nt,i,i[0.501 µM]
COc1ccc(NC(=O)CNc2cc(S(=O)(=O)N3CCOCC3)ccc2NCC2CCCO2)cc1 (stereo not given),i,nt,i,i,i,6.3µM
SMILES,JMJD2A Tudor,BAZ2B inh,Sfp PPTase inh,TDP1 block,HP1b binding inh,G9a block
CC1Cc2nc(SCC(=O)NC3CCCCC3)n(C)c(=O)c2S1 (stereo not given),i,i,20µM,i,i,i
Cc1ccc2c(c1)c(N=Nc1cccc(C(=O)O)c1)c(O)n2C,i,?,i,i,i,35µM
Cc1cc(N2C(=O)C(O)=C(C(=O)c3cccs3)C2c2cccc(Br)c2)no1 (stereo not given),i,i,i,i,i,?
C/C(=N\NC(=O)c1sccc1C)c1cccnc1,i,i,i,i,i,i
CSc1cccc(NC(=O)C2C3C=CC4(O3)C2C(=O)N(CCCN2CCOCC2)C4C(=O)NC2CCCCC2)c1 (stereo not given),i,i,i,i,i,45µM
Cc1ccc(Nc2nc(N/N=C\c3ccc4c(c3)OCO4)nc(N3CCOCC3)n2)cc1,i,?,i,i,i,i
CCOC(=O)/C(C#N)=C\c1ccc(OC)c(OC)c1,i,i,i,i,i,?
N#CCC(=O)NNc1c([N+](=O)[O-])cc(C(F)(F)F)cc1[N+](=O)[O-],?,50µM,i,nt,?,50µM
COC(=O)N1CCC2(CCN(C(=O)Nc3ccccc3)CC2)CC1,nt,nt,i,nt,nt,i[12.7 µM]
CC(=O)c1c(C)oc2c1C(=O)c1ccccc1C2=O,i,i,i,i,i,i
Cc1nc2c(c(=O)n1Cc1ccccc1Cl)c1nc3ccccc3nc1n2Cc1ccco1,nt,i,2.8µM,i,nt,?
OCc1ccccc1OCCCN1CCC(Cc2ccccc2)CC1,22.4µM,?,i,i,?,35.5µM
COc1ccc(CNC(=S)Nc2ccccc2)cc1,i,i,i,i,i,i
CC(=O)Nc1ccc2c(c1)ncn2C,i,i,i,i,i,i
Cc1ccc(S(=O)(=O)Oc2ccc(/C=C3/C(=N)N4C(=NC3=O)SN=C4S(C)(=O)=O)cc2)cc1,?,?,i,i,i,nt
Cc1ccc(C(=O)Oc2coc(CSc3nnc(NC(=O)c4cccs4)s3)cc2=O)cc1,i,i,i,i,i,13µM
NC(=O)[C@@H]1CCNc2c(I)cc([N+](=O)[O-])cc2C(=O)N[C@@H](CCC(=O)O)C(=O)N[C@@H](CO)C(=O)N1,i,i,i,i,i,10µM
COc1ccc(-c2nc(SCC(=O)Nc3ccc4c(c3)OCO4)c(-c3ccc(OC)cc3)[nH]2)cc1,?,79µM,nt,i[12.3 µM],i,13µM
CCNc1nc(NCC)n2c(SCC(=O)Nc3ccc(CC)cc3)nnc2n1,?,i,nt,i,?,2.5µM
COc1cnc(-c2ccccn2)nc1Sc1cccc(Cl)c1,?,i,i,i,i,i
CC1CCN(CCCCOc2ccccc2Br)CC1,15.8µM,?,50.1µM,i,i,10µM
